Of roughly 7,900 targets only a part is listed; those with a hit were picked by preference. About 0.6% of all pairs of compound and target were hits.
Tests used:
Test in all cases: log2 fold change, soluble protein after heating vs DMSO (PISA); higher = thermal stabilisation; K562 cells, 10 uM, 30 min; active = over 0.2 and 3.5 SD of the protein, either way, in both replicates (recomputed)
IRAK-1-4 Inhibitor I = compound: C1COCCN1CCN2C3=CC=CC=C3N=C2NC(=O)C4=CC(=CC=C4)[N+](=O)[O-] [IRAK-1-4 Inhibitor I]
Outline: (§1)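 Quantification of soluble protein used TMTpro 16plex LC-MS/MS, with channel sums equalised. Samples were the supernatant after 21,000xg for 90 min of pooled aliquots from K562 cells (2×10^6 cells/mL) treated with 10 μM compound for 30 min, heated for 3 min over 48°C-58°C, and extracted in PBS with 0.5% NP-40 at 4°C. Values, from duplicates, describe thermal stability against control samples on a log2 fold-change scale.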

ibrutinib = compound: C=CC(=O)N1CCC[C@@H](n2nc(-c3ccc(Oc4ccccc4)cc3)c3c(N)ncnc32)C1 [ibrutinib]
Outline: as §1

[1] = compound: CC(=O)c1cnc2ccc(-c3cc(Cl)c(O)c(Cl)c3)nc2c1N[C@H]1CC[C@H](CN(C)C)CC1
Outline: as §1

ralimetinib = compound: CC(C)(C)Cn1c(N)nc2ccc(-c3[nH]c(C(C)(C)C)nc3-c3ccc(F)cc3)nc21 [ralimetinib]
Outline: as §1

[2] = compound: CC(C)(O)CC(=O)NCCn1ccc2ncnc(Nc3ccc(Oc4cccc(C(F)(F)F)c4)c(Cl)c3)c21
Outline: as §1

[3] = compound: CC(C)C1=C2N=C(C=C(N2N=C1)NCC3=CC=CC=C3)NCCCCCCN
Outline: as §1

[4] = compound: CC(C)C[C@@H](C=O)NC(=O)[C@H](CC(C)C)NC(=O)[C@H](CC(C)C)NC(=O)OCc1ccccc1
Outline: as §1

pinometostat = compound: CC(C)N(C[C@H]1O[C@@H](n2cnc3c(N)ncnc32)[C@H](O)[C@@H]1O)[C@H]1C[C@@H](CCc2nc3cc(C(C)(C)C)ccc3[nH]2)C1 [pinometostat]
Outline: as §1

[5] = compound: CC1=C(C(CC(=O)N1)C2=CC=C(C=C2)C(F)(F)F)C(=O)NC3=C(C=C4C(=C3)C=NN4)F
Outline: as §1

[6] = compound: CC1=C(C2=C(C=C1)C(=O)C3=CC=CC=C3N2CCCN)C
Outline: as §1

[7] = compound: CC1=C(C=C(C=C1)NC(=O)C2=CC(=CC=C2)C(C)(C)C#N)NC3=CC4=C(C=C3)N=CN(C4=O)C
Outline: as §1

[8] = compound: CC1=C(C=C(C=C1)NC(=O)C2=CC(=CC=C2)N(C)C)NC(=O)C3=CC=C(C=C3)O
Outline: as §1

[9] = compound: CC1=CC=C(C=C1)SC2=C3C=C(SC3=CN=C2)C(=O)N
Outline: as §1

[10] = compound: CC1=NC(=CC=C1)C2=C(N=C(N2)C(C)(C)C)C3=CC4=NC=CN=C4C=C3
Outline: as §1

Nexturastat A = compound: CCCCN(Cc1ccc(C(=O)NO)cc1)C(=O)Nc1ccccc1 [Nexturastat A]
Outline: as §1

vemurafenib = compound: CCCS(=O)(=O)Nc1ccc(F)c(C(=O)c2c[nH]c3ncc(-c4ccc(Cl)cc4)cc23)c1F [vemurafenib]
Outline: as §1

[11] = compound: CCCS(=O)(=O)Nc1ccc(F)c(C(=O)c2c[nH]c3ncc(Cl)cc23)c1F
Outline: as §1

[12] = compound: CCCc1cc(C)[nH]c(=O)c1CNC(=O)c1cc(-c2ccnc(N3CCN(C)CC3)c2)cc2c1cnn2C(C)C
Outline: as §1

givinostat = compound: CCN(CC)Cc1ccc2cc(COC(=O)Nc3ccc(C(=O)NO)cc3)ccc2c1 [givinostat]
Outline: as §1

barasertib = compound: CCN(CCCOc1ccc2c(Nc3cc(CC(=O)Nc4cccc(F)c4)[nH]n3)ncnc2c1)CCOP(=O)(O)O [barasertib]
Outline: as §1

Measured: log2 fold change

UBA6
inactive: IRAK-1-4 Inhibitor I -0.038 | ibrutinib -0.01 | [1] -0.009 | ralimetinib -0.002 | [2] -0.012 | [3] -0.044 | [4] -0.025 | pinometostat 0.004 | [5] -0.044 | [6] 0.106 | [7] 0.086 | [8] -0.044 | [9] 0.032 | [10] 0.02 | Nexturastat A -0.027 | vemurafenib 0.057 | [11] 0.086 | [12] 0.036 | givinostat 0.015 | barasertib 0.07

USP9X (UniProt Q93008)
Sequence of UniProt Q93008 (Q93008 whole entry, looked up): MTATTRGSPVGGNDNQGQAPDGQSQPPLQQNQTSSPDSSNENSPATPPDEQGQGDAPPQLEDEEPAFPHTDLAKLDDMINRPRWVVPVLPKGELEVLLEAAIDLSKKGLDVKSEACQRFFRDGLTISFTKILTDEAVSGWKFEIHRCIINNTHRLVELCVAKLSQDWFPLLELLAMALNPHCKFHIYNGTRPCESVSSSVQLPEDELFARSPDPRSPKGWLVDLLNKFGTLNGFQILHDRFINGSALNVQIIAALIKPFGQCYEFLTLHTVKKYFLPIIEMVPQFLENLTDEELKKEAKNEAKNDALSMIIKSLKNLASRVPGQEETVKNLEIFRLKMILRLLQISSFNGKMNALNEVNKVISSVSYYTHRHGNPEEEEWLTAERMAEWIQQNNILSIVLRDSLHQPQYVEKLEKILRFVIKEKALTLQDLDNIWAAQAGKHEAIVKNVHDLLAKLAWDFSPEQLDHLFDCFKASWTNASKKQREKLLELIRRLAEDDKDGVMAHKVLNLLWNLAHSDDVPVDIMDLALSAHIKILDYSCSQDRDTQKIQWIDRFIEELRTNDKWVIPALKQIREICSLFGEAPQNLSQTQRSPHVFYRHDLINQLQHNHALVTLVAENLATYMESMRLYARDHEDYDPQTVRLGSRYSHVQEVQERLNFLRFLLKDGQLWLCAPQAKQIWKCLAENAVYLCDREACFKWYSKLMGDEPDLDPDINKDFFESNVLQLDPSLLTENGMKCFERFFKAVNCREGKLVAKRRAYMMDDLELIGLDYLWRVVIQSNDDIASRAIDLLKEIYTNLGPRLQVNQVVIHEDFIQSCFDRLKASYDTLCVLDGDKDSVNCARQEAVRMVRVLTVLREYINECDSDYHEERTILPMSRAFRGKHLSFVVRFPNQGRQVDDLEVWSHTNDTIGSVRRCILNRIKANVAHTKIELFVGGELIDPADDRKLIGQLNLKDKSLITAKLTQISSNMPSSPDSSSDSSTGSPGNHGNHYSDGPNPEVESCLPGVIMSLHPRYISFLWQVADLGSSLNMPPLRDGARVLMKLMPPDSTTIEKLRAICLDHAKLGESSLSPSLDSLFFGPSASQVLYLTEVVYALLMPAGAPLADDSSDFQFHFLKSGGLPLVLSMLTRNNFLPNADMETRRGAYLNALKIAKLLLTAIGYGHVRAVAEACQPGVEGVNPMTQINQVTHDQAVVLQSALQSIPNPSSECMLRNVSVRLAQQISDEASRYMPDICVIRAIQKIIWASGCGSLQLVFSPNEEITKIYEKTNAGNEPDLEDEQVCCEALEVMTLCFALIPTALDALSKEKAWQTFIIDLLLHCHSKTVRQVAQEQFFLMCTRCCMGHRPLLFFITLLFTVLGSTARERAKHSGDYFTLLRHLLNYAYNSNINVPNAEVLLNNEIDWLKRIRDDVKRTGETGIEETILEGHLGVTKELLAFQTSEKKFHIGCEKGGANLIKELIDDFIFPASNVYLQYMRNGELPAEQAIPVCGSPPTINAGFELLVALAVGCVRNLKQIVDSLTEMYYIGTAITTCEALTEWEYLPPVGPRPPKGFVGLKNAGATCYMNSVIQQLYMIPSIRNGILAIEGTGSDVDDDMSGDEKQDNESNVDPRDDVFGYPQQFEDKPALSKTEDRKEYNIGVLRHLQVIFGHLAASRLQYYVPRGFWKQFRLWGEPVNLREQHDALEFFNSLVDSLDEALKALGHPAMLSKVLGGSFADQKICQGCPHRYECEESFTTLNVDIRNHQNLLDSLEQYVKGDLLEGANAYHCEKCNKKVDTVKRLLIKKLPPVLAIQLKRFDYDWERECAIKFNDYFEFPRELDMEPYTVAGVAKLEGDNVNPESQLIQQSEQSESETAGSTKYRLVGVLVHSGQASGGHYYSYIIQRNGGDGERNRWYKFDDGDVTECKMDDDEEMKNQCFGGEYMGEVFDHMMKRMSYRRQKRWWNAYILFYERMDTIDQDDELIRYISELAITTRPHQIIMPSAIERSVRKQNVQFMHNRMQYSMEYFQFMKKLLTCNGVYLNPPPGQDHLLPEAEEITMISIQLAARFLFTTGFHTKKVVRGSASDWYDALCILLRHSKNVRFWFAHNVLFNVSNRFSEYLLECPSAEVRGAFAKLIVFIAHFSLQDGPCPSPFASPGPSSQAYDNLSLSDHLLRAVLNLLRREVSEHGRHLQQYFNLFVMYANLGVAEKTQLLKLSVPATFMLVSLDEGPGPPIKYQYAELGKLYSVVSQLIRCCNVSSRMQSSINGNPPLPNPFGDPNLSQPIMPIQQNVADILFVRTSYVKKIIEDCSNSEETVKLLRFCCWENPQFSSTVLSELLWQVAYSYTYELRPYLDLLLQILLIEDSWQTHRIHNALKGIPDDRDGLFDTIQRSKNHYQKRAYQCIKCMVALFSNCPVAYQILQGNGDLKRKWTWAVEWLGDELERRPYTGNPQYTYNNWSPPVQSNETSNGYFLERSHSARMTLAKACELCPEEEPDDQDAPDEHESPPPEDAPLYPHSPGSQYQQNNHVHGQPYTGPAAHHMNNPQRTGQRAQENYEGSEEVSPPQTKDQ
inactive: IRAK-1-4 Inhibitor I -0.006 | ibrutinib -0.041 | [1] -0.011 | ralimetinib 0.02 | [2] -0.117 | [3] -0.177 | [4] 0.01 | pinometostat 0.042 | [5] 0.002 | [6] 0.038 | [7] -0.015 | [8] -0.02 | [9] -0.009 | [10] 0.023 | Nexturastat A 0.015 | vemurafenib 0.019 | [11] 0.075 | [12] 0.007 | givinostat 0.025 | barasertib 0.043

TMEM9B (UniProt Q9NQ34)
Sequence of UniProt Q9NQ34 (Q9NQ34 whole entry, looked up): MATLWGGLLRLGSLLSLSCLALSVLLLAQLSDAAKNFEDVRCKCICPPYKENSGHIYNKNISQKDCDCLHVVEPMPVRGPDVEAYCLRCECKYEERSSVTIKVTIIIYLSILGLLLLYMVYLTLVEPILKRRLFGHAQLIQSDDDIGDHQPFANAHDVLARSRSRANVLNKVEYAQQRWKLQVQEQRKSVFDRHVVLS
inactive: IRAK-1-4 Inhibitor I -0.019 | ibrutinib 0.038 | [1] -0.083 | [2] 0.014 | [3] -0.082 | [4] -0.006 | pinometostat 0.015 | [5] 0.027 | [6] 0.038 | [7] -0.068 | [8] 0.042 | [9] 0.105 | [10] 0.01 | Nexturastat A -0.055 | vemurafenib 0.013 | [11] 0.064 | [12] 0.006 | givinostat -0.023 | barasertib -0.015
active: ralimetinib 0.324

UFD1 isoform 1 (UniProt Q92890)
Sequence of UniProt Q92890 (Q92890 whole entry, looked up): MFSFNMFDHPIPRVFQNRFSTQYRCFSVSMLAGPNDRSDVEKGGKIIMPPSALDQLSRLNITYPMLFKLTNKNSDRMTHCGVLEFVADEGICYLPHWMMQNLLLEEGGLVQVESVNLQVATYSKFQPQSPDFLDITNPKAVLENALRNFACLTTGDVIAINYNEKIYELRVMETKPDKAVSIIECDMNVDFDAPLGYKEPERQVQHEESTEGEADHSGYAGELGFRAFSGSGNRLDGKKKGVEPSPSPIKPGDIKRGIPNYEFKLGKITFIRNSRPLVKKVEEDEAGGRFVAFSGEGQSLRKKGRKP
inactive: IRAK-1-4 Inhibitor I 0.025 | ibrutinib -0.018 | [1] -0.005 | ralimetinib 0 | [2] -0.04 | [3] 0.04 | [4] 0.021 | pinometostat -0.04 | [5] -0.016 | [6] 0 | [7] 0.02 | [8] -0.025 | [9] 0.037 | [10] 0.106 | Nexturastat A 0.015 | vemurafenib 0 | [11] 0.018 | [12] -0.015 | givinostat 0.032 | barasertib -0.011

XRCC6 (UniProt P12956)
Sequence of UniProt P12956 (P12956 whole entry, looked up): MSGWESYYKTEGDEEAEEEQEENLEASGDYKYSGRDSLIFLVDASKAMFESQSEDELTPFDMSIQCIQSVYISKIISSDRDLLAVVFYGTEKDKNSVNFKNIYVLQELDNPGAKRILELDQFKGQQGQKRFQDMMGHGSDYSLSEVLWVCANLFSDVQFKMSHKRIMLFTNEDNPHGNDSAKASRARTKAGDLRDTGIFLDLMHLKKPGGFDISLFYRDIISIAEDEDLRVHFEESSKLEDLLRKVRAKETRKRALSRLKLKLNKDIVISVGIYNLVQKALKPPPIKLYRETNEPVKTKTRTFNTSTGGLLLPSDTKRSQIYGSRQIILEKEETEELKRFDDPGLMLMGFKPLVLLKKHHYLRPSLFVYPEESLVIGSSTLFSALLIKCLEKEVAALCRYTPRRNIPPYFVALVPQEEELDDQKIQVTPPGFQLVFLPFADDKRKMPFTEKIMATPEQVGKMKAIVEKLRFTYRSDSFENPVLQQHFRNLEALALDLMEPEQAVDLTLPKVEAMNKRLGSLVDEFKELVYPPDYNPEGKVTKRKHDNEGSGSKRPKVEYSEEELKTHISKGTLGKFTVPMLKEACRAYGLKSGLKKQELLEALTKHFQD
inactive: IRAK-1-4 Inhibitor I -0.046 | ibrutinib -0.057 | [1] -0.12 | ralimetinib -0.004 | [2] -0.124 | [3] -0.195 | [4] 0.074 | pinometostat -0.01 | [5] -0.001 | [6] -0.008 | [7] 0.046 | [8] -0.051 | [9] 0.022 | [10] 0.033 | Nexturastat A -0.023 | vemurafenib 0.059 | [11] 0.138 | [12] 0.025 | givinostat 0.116 | barasertib 0.086

TOMM5 isoform 2 (UniProt Q8N4H5)
Sequence of UniProt Q8N4H5 (Q8N4H5 whole entry, looked up): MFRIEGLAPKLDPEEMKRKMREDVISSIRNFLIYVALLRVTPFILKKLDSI
inactive: IRAK-1-4 Inhibitor I 0.037 | ibrutinib 0.01 | [1] -0.033 | ralimetinib -0.099 | [2] -0.048 | [3] 0.221 | [4] 0.036 | pinometostat 0.148 | [5] -0.004 | [6] 0.003 | [7] -0.009 | [8] 0.367 | [9] 0.005 | [10] 0.084 | Nexturastat A 0.025 | vemurafenib 0 | [11] -0.011 | [12] 0.141 | givinostat -0.029 | barasertib 0.03

USP24 (UniProt Q9UPU5)
inactive: IRAK-1-4 Inhibitor I 0.052 | ibrutinib 0.086 | [1] 0.156 | ralimetinib -0.077 | [2] -0.093 | [3] 0.004 | [4] -0.043 | pinometostat -0.026 | [5] -0.08 | [6] 0.017 | [7] 0.114 | [8] -0.026 | [9] 0 | [10] 0.012 | Nexturastat A -0.047 | vemurafenib 0 | [11] 0.052 | [12] -0.042 | givinostat 0.011 | barasertib -0.053

VPS41 (UniProt P49754)
Sequence of UniProt P49754 (P49754 whole entry, looked up): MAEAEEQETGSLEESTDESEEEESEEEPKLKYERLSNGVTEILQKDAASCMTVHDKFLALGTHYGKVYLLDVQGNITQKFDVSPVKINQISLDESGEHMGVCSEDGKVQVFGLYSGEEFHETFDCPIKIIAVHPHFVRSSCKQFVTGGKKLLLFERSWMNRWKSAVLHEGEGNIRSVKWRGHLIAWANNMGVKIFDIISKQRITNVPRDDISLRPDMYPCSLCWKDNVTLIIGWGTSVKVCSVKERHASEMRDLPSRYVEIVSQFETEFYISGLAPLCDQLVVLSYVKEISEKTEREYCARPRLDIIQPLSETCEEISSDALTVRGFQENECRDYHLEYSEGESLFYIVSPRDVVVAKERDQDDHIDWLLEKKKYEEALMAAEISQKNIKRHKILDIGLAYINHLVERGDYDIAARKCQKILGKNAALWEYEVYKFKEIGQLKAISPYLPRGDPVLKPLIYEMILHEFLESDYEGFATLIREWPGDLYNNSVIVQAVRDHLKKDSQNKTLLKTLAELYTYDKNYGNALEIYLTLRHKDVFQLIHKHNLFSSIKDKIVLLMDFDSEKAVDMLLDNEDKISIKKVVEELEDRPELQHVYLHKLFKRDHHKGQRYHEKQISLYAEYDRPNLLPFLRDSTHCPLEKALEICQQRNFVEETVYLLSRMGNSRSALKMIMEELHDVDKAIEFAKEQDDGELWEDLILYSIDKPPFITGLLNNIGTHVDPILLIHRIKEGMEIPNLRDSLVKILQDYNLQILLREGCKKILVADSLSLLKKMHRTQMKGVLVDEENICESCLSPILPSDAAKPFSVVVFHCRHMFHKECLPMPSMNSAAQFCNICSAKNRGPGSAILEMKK
inactive: IRAK-1-4 Inhibitor I -0.002 | ibrutinib -0.033 | [1] -0.019 | ralimetinib 0.052 | [2] 0.019 | [4] 0.026 | pinometostat 0.037 | [5] 0.003 | [6] 0.063 | [7] 0.015 | [8] 0.003 | [9] 0.004 | [10] -0.028 | Nexturastat A 0.108 | vemurafenib -0.051 | [11] 0.025 | [12] -0.03 | givinostat -0.013 | barasertib -0.02
active: [3] -0.383

From the supplement of paper PMC10849652
